Among the data in PubChem BioAssay (NCATS) are Potency, activation and viability values, retold here.

SMILES strings stand for the structures. Several values for one entry are separate records, joined by “and”; a condition that tells them apart may be missing. Equal entries are not always repeated. Results filed as inconclusive are left out. Unmarked numbers belong to inactive results. Activity calls are given as the source filed them. The call rests on the fitted dose curve; in most records, active means well fitted curve in the direction sought with a large enough effect; inconclusive means small, poorly fitted or top-dose-only effect, or another doubt; inactive means no such curve, though single readings can be large; an effect the other way counts as inactive or inconclusive.

The target in assay [1] is Cellular tumor antigen p53 (Homo sapiens) (UniProt P04637). In words: Primary qHTS for small molecule compounds that upregulate eGFP-tagged delta133p53alpha (in N-terminal) cells. (AID 2060322). Further: nearly all actives have a fitted effect of over 75% in size. Further: potency means the concentration at half of the fitted maximal effect.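 On activation: cells pre-induced with doxycycline then dosed without doxycycline; series mostly up to about 56 µM; 0% = DMSO vehicle and 100% = reference activator.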 To be noted: NCI-H358 eGFP-delta133p53alpha fluorescence, 24 h; activation: active compounds read high. A digest of the protocol: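 NCI-H358 cells pre-induced 24 h with 10 ng/ml doxycycline for eGFP-delta133p53alpha, plated dox-free and exposed 24 h at 37C to titrated compounds. Fixed, Hoechst-stained; gated GFP peak intensity by laser scanning cytometry, normalized to DMSO (0%) and 57.5 uM 5-azacytidine (100%).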
Background: qHTS replaces the single test concentration by a dilution series.

In assay [2] the target is Aldehyde dehydrogenase, mitochondrial (Homo sapiens) (UniProt P05091). In words: qHTS for Inhibitors of the Aldehyde Dehydrogenase Family (ALDH2) Primary screen (AID 2061308).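 Further: plate controls were vehicle for no effect and reference inhibitor for full effect; nearly all actives have a fitted effect of over 55% in size.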
Assay [3] has as its target Retinaldehyde dehydrogenase 3 (Homo sapiens) (UniProt P47895). Kind of assay: qHTS for Inhibitors of the Aldehyde Dehydrogenase Family (ALDH1A3) Validation screen (AID 2061312). Further: on the % scale 0 is the no-effect control and ±100 the full control effect; nearly all actives have a fitted effect of over 45% in size.
For assay [4] the target is unchanged. In words: qHTS for Inhibitors of the Aldehyde Dehydrogenase Family (ALDH1A3) Primary screen (AID 2061315).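 Further: plate controls were DMSO vehicle for no effect and reference inhibitor for full effect.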
The nature of assay [5]: BET inhibitor-based combinations targeting novel dependencies in MECOM-rearranged (r) AML: SET-2 cell line (AID 2202231). Further: nearly all actives have a fitted effect of over 35% in size. Further: potency means the concentration at half of the fitted maximal effect.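 On viability: plate controls were DMSO treated cells for no effect and wells without cells for full effect.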 To be noted: SET-2 AML cells viability, CellTiter-Glo luminescence, 48 h; viability: active compounds read low, concentration not given here. A digest of the protocol: (§1)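 Each compound was tested at eleven concentrations on cells seeded at 500/well. After two days' incubation, ATP-based luminescence reported viability; responses relative to DMSO and blank wells yielded AUC and cell-line-centred Z-AUC.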
On the technique in general: ATP-based viability assays read luminescence as a measure of living cells.

Assay [6] can be described thus: BET inhibitor-based combinations targeting novel dependencies in MECOM-rearranged (r) AML: OCI-AML3 cell line (AID 2202232). Further: nearly all actives have a fitted effect of over 35% in size. Further: potency means the concentration at half of the fitted maximal effect. To be noted: Potency: OCI-AML3 viability. In a few lines:
as §1

Assay [7] in a line: BET inhibitor-based combinations targeting novel dependencies in MECOM-rearranged (r) AML: MV-4-11 cell line (AID 2202233). Further: nearly all actives have a fitted effect of over 45% in size. Further: potency means the concentration at half of the fitted maximal effect. A digest of the protocol: (§2)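 First, 500 cells per well were seeded; next, drugs were pinned as 11-point doses; then plates sat 48 hr in the incubator; finally CellTiter-Glo was added and luminescence read, with AUC and Z-AUC computed.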
Assay [8] in a line: BET inhibitor-based combinations targeting novel dependencies in MECOM-rearranged (r) AML: HNT-34 cell line (AID 2202234). Further: nearly all actives have a fitted effect of over 35% in size. Further: potency means the concentration at half of the fitted maximal effect. A digest of the protocol: as §2
A short description of assay [9]: BET inhibitor-based combinations targeting novel dependencies in MECOM-rearranged (r) AML: AML-191 cell line (AID 2202236; further: nearly all actives have a fitted effect of over 35% in size; further: potency means the concentration at half of the fitted maximal effect). A digest of the protocol: as §1
Assay [10] in a line: BET inhibitor-based combinations targeting novel dependencies in MECOM-rearranged (r) AML: AML-194 cell line (AID 2202237; further: nearly all actives have a fitted effect of over 40% in size; further: potency means the concentration at half of the fitted maximal effect). In a few lines: as §1
Assay [11] is described as follows: BET inhibitor-based combinations targeting novel dependencies in MECOM-rearranged (r) AML: UCSD-AML1 cell line (AID 2202235). Further: nearly all actives have a fitted effect of over 40% in size. Further: potency means the concentration at half of the fitted maximal effect. A digest of the protocol:
as §2

Chain of Cellular tumor antigen p53 (Homo sapiens) (P04637 whole entry, looked up): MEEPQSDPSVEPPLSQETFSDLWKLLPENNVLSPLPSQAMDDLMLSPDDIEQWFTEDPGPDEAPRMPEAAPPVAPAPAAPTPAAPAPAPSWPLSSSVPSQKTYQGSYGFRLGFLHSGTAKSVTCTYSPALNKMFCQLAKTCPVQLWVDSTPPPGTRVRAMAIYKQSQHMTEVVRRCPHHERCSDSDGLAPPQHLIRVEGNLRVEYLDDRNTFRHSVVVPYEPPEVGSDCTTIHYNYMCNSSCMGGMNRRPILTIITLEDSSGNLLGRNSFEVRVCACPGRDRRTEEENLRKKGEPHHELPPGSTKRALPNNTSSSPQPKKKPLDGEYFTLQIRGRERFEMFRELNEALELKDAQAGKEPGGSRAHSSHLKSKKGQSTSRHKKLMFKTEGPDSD

In the case of `CC(C)C[C@H](NC(=O)[C@H](Cc1ccccc1)NC(=O)c1cnccn1)B(O)O`, the Potency in assay [1] is 968 nM (active) and 379 nM (active); in assay [5], 16.6 nM (active); in assay [6], 10.5 nM (active); in assay [7], 13.2 nM (active); in assay [8], 14.8 nM (active); in [9] it was 18.6 nM (active). In assay [10], the Potency is 20.9 nM (active). Further, the Potency result in assay [2], in assay [3] and in [4] was “inactive” each time.

`Fc1ccc(CNc2ncnc3ccc(F)cc23)cc1`: the activation in assay [1] is -0.393% and 5.25%. Moreover, the Potency entry in [2], in assay [3], in [4], in assay [11] and in assay [10] was “inactive” in each case. Also, the Potency in [5] is 2630 nM (active); in assay [6], 4170 nM (active); in [7] it was 5900 nM (active); in [8], 16600 nM (active).

As to `CC(=O)Nc1ccc([C@H](C)C(=O)Nc2ncc(C(C)C)s2)cc1`, the Potency in [1] is 3.06 µM (active) and 2.69 µM (active); in assay [5], 3320 nM (active); in assay [6], 7420 nM (active); in assay [7] it was 5250 nM (active); in [8], 3320 nM (active); in [11], 3320 nM (active). For the same compound, the values for the Potency in [9] and in assay [10] were 1860 nM (active) and 2950 nM (active), respectively. Further, the Potency result in assay [2], in assay [3] and in assay [4] was “inactive” throughout.

A word on the viability: it is a read-out of living cells in per cent, often relative to untreated cells. `CC1COC2(CCN(c3nc(=O)c4cc(C(F)(F)F)cc([N+](=O)[O-])c4s3)CC2)O1` (stereo unspecified): the activation in [1] was -5.81% and -10.5%. Moreover, the Potency entry in assay [2], in assay [3], in assay [4], in assay [6], in assay [7] and in assay [8] was “inactive” each time. Also, the Potency entry in [11], in [9] and in assay [10] was “inactive” each time. For the same compound, the viability in assay [5] was 104%.

Turning to `CN1CCN(Cc2ccc(NC(=O)Nc3ccc(Oc4cc(NC(=O)C5CC5)ncn4)cc3)cc2C(F)(F)F)CC1`, the Potency in [1] was 968 nM (active); in assay [5], 742 nM (active); in assay [6], 372 nM (active); in assay [7], 3.7 nM (active); in assay [8], 46.8 nM (active); in [11], 372 nM (active). Besides, the Potency was 590 nM (active) in [9] and 833 nM (active) in assay [10]. For the same compound, the Potency result in [2], in [3] and in assay [4] was “inactive” each time.

In the case of `Cc1[nH]c(/C=C2\C(=O)Nc3ccc(S(=O)(=O)N(C)c4cccc(Cl)c4)cc32)c(C)c1C(=O)N1CCN(C)CC1`, the activation in assay [1] was -19.1%. The Potency result in assay [2], in [3] and in assay [4] was “inactive” throughout. The Potency in [5] was 20900 nM (active); in assay [6], 10500 nM (active); in [7] it was 4680 nM (active); in assay [8], 16600 nM (active); in assay [9] it was 7420 nM (active); in assay [10] it was 7420 nM (active).

With `CN(C)C1CCN(C(=O)c2ccc(NC(=O)Nc3nc(N4CCOCC4)nc(N4CCOCC4)n3)cc2)CC1`, the activation in [1] is -12.1%. In addition, the Potency entry in assay [2], in [3] and in assay [4] was “inactive” throughout. Further, the Potency in assay [5] was 5250 nM (active); in assay [6] it was 132 nM (active); in assay [7] it was 105 nM (active); in assay [11], 296 nM (active); in assay [10], 590 nM (active).

As to `CCOCc1nc2c(N)nc3ccccc3c2n1CC(C)(C)O`, the activation in assay [1] was 4.77%. In addition, the Potency result in assay [2], in assay [3], in assay [4], in assay [6], in assay [7] and in assay [8] was “inactive” throughout. The Potency result in assay [11], in assay [9] and in assay [10] was “inactive” each time. Further, the viability in assay [5] was 108%.

As to `NC(=O)Nc1cc(-c2cccc(F)c2)sc1C(=O)N[C@H]1CCCNC1`, the Potency in assay [1] was 8490 nM (active); in assay [5], 934 nM (active); in assay [6], 468 nM (active); in assay [7], 2.1 nM (active); in [8], 468 nM (active); in [11] it was 296 nM (active). The Potency in [9] was 332 nM (active); in assay [10], 372 nM (active). The Potency result in assay [2], in [3] and in assay [4] was “inactive” throughout.

Turning to `COCCN1CCN(Cc2ccc(-c3n[nH]c4c3C(=O)c3c(NC(=O)NN5CCOCC5)cccc3-4)cc2)CC1`, the Potency was 75.7 nM (active) in [1]; 417 nM (active) in assay [5]; 166 nM (active) in [6]; 26.3 nM (active) in [7]; 166 nM (active) in [8]; 148 nM (active) in assay [11]. The Potency was 186 nM (active) in [9] and 332 nM (active) in assay [10]. Further, the Potency entry in assay [2], in [3] and in [4] was “inactive” throughout.

As for `CC(C)CNc1ccnc(NCc2csc(-c3ccccc3)n2)n1`, in assay [1], the activation is 18.4% and 19.6%. Also, the Potency entry in assay [2], in assay [3] and in [4] was “inactive” in each case. For the same compound, the Potency is 11800 nM (active) in assay [5]; 8330 nM (active) in [6]; 8330 nM (active) in [7]; 5900 nM (active) in [8]; 5250 nM (active) in assay [11]; 16600 nM (active) in assay [9]. Besides, the Potency in [10] was 16600 nM (active).

For `O=C(Nc1ncc(-c2cc(C(F)F)nn2-c2c(Cl)cccc2Cl)s1)C1CC1`, the activation in assay [1] is 7.16%. The Potency entry in assay [2], in assay [3] and in assay [4] was “inactive” throughout. Further, the Potency in assay [5] is 1050 nM (active); in [6], 833 nM (active); in assay [7] it was 1050 nM (active); in [8] it was 742 nM (active); in [11] it was 833 nM (active); in assay [9], 934 nM (active). Moreover, the Potency in assay [10] was 742 nM (active).

`Cc1c(-c2ccnn2C)cc(C(=O)NCc2ccc(S(C)(=O)=O)cn2)c(=O)n1-c1cccc(C(F)(F)F)c1`: the activation in assay [1] was -2.86% and -5.25%. The Potency entry in [2], in assay [3], in [4], in assay [6], in assay [7] and in [8] was “inactive” throughout. Further, the Potency entry in assay [11] and in [10] was “inactive” in each case. The viability in [5] is 103%.

For `NCC(=O)Nc1ccc(-n2nc(C(F)(F)F)cc2-c2ccc3c(ccc4ccccc43)c2)cc1`, the activation in assay [1] was -7.41%. Further, the Potency entry in assay [2], in assay [3], in [4] and in assay [11] was “inactive” in each case. Further, the Potency is 11800 nM (active) in assay [5], 18600 nM (active) in assay [6], 4680 nM (active) in assay [7] and 16600 nM (active) in assay [9].
